Measured values from article PMC7862700, “An all-to-all approach to the identification of sequence-specific readers for epigenetic DNA modifications on cytosine”.

What was measured:
Test in all cases: DAPPL (digital affinity profiling via proximity ligation, sequencing); 10 mM Tris-HCl pH 7.5, 50 mM NaCl, 1 mM DTT, 4% glycerol, room temperature, 30 min; GST-TFs on glutathione beads, 16-mer random dsDNA library, 0.1% formaldehyde crosslink after washing; high values mean tight binding
Conditions in all cases: protein: recombinant; tags: N-terminal GST; dsDNA, one strand shown
FLI1 = target: T1, FLI1 (Homo sapiens, UniProt Q01543 1-452)
T1 sequence: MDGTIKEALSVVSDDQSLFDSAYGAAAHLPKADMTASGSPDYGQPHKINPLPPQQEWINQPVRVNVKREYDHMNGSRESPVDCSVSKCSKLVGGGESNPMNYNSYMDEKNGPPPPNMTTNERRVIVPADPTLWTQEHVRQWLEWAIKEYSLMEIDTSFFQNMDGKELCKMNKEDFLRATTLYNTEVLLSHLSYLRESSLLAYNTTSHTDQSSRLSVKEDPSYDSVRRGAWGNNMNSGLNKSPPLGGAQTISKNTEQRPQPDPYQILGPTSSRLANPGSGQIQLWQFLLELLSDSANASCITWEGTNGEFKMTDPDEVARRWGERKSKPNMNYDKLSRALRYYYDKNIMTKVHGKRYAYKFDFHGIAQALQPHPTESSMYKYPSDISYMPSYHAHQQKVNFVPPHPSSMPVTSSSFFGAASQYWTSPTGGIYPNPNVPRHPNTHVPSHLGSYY
Procedure, shortened: (§1)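 Beads coated with glutathione captured GST-fused human transcription factors that had been expressed in yeast, and the factors were then given DNA barcodes and pooled with a tag-only sample. The pools were incubated with 200 nmole of a random double-stranded 16-mer DNA library in Tris/NaCl/DTT/glycerol buffer for 30 min at room temperature, washed, crosslinked with 0.1% formaldehyde and proximity-ligated with BsaI/T4 ligase at 37 °C for 1 h. PCR amplification and Illumina NextSeq500 sequencing came last. Binding signal is each hexamer's read frequency for a factor divided by its frequency for the tag-only sample.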

ELK1 = target: T2, ELK1 (Homo sapiens, UniProt P19419 1-428)
T2 sequence: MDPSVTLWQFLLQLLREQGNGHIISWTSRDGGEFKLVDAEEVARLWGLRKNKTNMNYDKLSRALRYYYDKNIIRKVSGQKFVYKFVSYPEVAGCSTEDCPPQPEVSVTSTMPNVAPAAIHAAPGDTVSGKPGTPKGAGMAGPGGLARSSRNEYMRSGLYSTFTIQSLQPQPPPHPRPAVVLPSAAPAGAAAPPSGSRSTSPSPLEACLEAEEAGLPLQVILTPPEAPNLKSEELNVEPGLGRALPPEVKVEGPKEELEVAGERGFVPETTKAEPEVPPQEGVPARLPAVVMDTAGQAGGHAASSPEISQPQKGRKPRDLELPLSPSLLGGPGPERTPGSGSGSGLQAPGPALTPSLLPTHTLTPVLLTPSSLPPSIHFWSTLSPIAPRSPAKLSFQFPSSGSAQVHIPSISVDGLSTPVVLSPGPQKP
Procedure, shortened: as §1

ERG = target: T3, ERG (Homo sapiens, UniProt P11308 1-479)
T3 sequence: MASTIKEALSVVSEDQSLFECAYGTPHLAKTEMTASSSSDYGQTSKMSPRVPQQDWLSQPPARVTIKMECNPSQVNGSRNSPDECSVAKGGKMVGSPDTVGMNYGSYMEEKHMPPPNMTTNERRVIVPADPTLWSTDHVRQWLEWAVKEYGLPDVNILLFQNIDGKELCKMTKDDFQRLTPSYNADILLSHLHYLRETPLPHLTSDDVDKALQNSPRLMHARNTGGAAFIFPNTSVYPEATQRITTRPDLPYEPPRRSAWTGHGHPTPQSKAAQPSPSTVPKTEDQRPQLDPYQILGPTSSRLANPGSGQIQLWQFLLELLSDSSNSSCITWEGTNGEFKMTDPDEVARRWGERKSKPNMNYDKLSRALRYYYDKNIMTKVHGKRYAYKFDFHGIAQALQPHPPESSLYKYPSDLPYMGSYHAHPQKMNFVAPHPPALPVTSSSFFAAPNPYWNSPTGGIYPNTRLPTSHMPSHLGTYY
Procedure, shortened: as §1

ELF1 = ELF1 (Homo sapiens, UniProt P32519 1-619)
Procedure, shortened: as §1

EHF = target: T4, EHF (Homo sapiens, UniProt Q9NZC4 1-300)
T4 sequence: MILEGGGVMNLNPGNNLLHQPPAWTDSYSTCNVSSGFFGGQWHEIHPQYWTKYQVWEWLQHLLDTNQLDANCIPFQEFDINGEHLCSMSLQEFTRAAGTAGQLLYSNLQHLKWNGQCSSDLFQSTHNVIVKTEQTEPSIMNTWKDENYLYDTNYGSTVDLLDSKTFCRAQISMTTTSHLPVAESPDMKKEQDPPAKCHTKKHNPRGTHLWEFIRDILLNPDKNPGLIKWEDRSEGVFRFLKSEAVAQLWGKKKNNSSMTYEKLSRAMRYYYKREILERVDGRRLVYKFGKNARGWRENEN
Procedure, shortened: as §1

SPI1 = SPI1 (Homo sapiens, UniProt P17947 1-270)
Procedure, shortened: as §1

SPIB = SPIB (Homo sapiens, UniProt Q01892 1-262)
Procedure, shortened: as §1

ELK3 = target: T5, ELK3 (Homo sapiens, UniProt P41970 1-407)
T5 sequence: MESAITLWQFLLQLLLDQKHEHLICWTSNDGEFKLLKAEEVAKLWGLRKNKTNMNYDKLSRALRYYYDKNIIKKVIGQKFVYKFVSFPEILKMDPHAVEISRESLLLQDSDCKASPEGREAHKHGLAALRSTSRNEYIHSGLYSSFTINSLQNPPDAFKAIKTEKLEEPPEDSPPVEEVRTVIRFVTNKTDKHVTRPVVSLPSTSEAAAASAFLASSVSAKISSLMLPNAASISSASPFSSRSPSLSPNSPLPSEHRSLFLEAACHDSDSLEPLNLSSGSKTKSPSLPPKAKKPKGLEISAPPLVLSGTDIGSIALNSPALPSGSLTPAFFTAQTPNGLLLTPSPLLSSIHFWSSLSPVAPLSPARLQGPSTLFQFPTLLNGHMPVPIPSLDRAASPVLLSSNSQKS
Procedure, shortened: as §1

FEV = target: T6, FEV (Homo sapiens, UniProt Q99581 1-238)
T6 sequence: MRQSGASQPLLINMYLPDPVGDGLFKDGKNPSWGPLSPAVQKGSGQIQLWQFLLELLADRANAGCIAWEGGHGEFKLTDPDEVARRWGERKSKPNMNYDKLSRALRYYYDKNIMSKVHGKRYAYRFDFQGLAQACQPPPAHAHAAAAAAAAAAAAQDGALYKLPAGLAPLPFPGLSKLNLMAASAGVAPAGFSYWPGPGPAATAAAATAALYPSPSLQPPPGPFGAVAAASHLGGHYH
Procedure, shortened: as §1

ETV5 = ETV5 (Homo sapiens, UniProt P41161 1-510)
Procedure, shortened: as §1

SPIC = target: T7, SPIC (Homo sapiens, UniProt Q8N5J4 1-248)
T7 sequence: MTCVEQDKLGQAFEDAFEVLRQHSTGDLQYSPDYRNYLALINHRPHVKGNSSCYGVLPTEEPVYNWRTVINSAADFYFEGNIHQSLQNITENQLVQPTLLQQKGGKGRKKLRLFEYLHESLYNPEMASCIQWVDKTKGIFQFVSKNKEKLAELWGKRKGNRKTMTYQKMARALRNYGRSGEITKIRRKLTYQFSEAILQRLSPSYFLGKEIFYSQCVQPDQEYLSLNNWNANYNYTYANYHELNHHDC
Procedure, shortened: as §1

ELF4 = ELF4 (Homo sapiens, UniProt Q99607 1-663)
Procedure, shortened: as §1

ELK4 = target: T8, ELK4 (Homo sapiens, UniProt P28324-2 1-405)
T8 sequence: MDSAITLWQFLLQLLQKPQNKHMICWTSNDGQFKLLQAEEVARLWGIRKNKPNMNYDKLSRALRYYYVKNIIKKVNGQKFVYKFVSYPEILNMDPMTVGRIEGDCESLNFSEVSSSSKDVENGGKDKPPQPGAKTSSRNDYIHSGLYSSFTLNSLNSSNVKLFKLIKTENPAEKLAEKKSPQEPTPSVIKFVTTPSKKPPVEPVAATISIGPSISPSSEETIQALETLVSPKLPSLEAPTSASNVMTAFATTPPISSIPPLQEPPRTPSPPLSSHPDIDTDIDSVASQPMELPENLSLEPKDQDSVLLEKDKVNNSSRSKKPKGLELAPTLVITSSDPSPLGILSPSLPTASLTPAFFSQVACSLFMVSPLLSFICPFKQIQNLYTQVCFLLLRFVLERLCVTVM
Procedure, shortened: as §1

ETV2 = target: T9, ETV2 (Homo sapiens, UniProt O00321 1-342)
T9 sequence: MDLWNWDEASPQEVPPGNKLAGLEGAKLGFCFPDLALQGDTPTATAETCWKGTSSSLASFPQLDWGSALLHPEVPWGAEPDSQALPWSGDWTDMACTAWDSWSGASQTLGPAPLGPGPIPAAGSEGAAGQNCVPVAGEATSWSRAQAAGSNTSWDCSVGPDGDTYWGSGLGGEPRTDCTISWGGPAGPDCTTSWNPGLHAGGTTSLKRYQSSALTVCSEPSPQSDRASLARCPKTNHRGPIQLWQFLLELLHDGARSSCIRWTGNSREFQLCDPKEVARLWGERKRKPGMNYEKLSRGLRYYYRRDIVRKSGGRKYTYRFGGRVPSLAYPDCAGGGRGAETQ
Procedure, shortened: as §1

ELF3 = target: T10, ELF3 (Homo sapiens, UniProt P78545 1-371)
T10 sequence: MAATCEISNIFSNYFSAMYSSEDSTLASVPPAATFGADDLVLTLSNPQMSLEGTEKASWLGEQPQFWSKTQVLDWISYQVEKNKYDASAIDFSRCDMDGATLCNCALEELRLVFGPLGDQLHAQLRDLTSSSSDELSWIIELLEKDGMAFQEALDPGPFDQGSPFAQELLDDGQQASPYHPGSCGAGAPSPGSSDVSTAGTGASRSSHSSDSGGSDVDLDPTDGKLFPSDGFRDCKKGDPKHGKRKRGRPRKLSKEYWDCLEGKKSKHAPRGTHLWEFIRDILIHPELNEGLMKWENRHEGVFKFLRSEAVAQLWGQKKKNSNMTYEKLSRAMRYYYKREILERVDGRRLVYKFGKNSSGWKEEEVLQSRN
Procedure, shortened: as §1

ETV1 = ETV1 (Homo sapiens, UniProt P50549 1-477)
Procedure, shortened: as §1

GABPA = target: T11, GABPA (Homo sapiens, UniProt Q06546 1-454)
T11 sequence: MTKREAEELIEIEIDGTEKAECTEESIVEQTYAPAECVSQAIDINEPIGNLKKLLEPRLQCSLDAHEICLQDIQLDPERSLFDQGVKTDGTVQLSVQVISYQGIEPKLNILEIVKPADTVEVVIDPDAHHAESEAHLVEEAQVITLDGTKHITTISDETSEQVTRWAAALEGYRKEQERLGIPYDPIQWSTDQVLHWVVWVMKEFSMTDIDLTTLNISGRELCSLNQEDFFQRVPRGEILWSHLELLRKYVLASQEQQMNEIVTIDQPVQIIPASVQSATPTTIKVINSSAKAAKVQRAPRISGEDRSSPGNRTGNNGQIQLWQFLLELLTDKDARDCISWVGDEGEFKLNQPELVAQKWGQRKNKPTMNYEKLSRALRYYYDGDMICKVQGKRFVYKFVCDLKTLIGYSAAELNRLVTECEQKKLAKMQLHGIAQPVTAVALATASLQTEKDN
Procedure, shortened: as §1

Sequence of ELF4 (Q99607 whole entry): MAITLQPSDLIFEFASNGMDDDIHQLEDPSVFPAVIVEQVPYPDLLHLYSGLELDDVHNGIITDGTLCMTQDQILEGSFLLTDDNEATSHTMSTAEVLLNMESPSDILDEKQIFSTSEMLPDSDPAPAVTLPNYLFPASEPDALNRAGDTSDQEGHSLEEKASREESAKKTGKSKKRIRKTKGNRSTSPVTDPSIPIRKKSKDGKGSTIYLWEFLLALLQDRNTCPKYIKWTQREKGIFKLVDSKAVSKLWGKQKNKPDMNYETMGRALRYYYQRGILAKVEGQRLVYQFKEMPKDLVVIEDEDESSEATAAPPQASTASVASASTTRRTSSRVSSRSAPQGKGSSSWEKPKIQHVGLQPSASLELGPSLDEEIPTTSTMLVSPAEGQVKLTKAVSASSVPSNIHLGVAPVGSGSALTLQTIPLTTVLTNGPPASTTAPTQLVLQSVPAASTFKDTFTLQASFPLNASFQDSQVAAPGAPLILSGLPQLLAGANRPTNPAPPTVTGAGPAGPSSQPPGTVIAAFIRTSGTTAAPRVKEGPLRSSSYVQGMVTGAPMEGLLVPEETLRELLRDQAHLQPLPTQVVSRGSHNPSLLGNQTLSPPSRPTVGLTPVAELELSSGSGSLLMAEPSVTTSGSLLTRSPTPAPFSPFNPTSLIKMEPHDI
Sequence of ETV5 (P41161 whole entry): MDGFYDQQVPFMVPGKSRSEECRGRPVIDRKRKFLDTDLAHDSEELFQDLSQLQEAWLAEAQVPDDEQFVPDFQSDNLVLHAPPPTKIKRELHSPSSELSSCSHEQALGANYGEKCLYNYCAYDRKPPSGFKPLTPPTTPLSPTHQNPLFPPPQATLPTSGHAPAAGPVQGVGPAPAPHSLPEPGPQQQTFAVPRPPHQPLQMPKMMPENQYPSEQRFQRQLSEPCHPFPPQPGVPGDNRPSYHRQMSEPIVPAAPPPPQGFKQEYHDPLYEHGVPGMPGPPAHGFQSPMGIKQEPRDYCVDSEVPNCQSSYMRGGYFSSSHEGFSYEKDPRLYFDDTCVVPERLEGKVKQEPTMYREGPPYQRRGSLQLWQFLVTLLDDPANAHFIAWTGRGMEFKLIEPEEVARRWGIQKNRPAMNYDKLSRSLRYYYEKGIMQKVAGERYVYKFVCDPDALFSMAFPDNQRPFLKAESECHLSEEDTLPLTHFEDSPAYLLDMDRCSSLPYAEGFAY
Sequence of ELF1 (P32519 whole entry): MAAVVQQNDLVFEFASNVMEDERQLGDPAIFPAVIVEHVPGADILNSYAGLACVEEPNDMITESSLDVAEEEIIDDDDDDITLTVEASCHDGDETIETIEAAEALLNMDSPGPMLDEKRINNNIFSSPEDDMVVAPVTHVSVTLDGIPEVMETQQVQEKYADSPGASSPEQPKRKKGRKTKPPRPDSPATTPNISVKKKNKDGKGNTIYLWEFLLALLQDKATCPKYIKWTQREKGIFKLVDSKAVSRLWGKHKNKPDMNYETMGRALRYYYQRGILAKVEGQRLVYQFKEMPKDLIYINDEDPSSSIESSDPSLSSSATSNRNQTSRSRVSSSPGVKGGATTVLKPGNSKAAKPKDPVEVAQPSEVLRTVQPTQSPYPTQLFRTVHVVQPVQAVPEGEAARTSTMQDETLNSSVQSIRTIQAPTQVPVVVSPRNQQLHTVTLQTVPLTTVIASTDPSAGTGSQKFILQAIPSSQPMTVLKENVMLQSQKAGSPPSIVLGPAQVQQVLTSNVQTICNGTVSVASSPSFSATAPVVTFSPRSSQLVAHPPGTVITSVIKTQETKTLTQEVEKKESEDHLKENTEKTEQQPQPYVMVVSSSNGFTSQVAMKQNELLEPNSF
Sequence of SPIB (Q01892 whole entry): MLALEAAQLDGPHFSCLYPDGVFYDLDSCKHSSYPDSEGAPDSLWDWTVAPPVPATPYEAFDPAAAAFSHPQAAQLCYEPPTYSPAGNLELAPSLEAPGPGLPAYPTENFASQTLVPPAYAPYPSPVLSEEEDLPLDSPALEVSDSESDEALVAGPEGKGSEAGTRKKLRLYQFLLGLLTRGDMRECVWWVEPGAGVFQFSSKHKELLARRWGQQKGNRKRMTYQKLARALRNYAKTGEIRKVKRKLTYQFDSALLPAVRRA
Sequence of ETV1 (P50549 whole entry): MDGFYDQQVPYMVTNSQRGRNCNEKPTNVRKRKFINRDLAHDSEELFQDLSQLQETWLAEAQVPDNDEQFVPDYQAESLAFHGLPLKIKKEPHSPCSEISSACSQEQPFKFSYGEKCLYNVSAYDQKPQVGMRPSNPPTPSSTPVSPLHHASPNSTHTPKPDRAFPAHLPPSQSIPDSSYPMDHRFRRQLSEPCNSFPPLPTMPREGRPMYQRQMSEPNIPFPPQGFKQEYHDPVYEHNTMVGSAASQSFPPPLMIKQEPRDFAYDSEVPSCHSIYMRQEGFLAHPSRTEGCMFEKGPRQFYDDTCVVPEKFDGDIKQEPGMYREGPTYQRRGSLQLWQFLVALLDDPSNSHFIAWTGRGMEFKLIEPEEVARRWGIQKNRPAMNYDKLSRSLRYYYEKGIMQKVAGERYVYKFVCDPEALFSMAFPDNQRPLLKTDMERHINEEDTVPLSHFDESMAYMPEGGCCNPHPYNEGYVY

Sequence	binding signal (FLI1)	binding signal (ELK1)	binding signal (ERG)	binding signal (ELF1)	binding signal (EHF)	binding signal (SPI1)	binding signal (SPIB)	binding signal (ELK3)	binding signal (FEV)	binding signal (ETV5)	binding signal (SPIC)	binding signal (ELF4)	binding signal (ELK4)	binding signal (ETV2)	binding signal (ELF3)	binding signal (ETV1)	binding signal (GABPA)
CCGGTC	1.17 fold enrichment (6-mer frequency, TF over GST control)	1.18 fold enrichment (6-mer frequency, TF over GST control)	1.3 fold enrichment (6-mer frequency, TF over GST control)	1.14 fold enrichment (6-mer frequency, TF over GST control)	1.1 fold enrichment (6-mer frequency, TF over GST control)	1.01 fold enrichment (6-mer frequency, TF over GST control)	1.08 fold enrichment (6-mer frequency, TF over GST control)	1.18 fold enrichment (6-mer frequency, TF over GST control)	1.62 fold enrichment (6-mer frequency, TF over GST control)	1.22 fold enrichment (6-mer frequency, TF over GST control)	1.01 fold enrichment (6-mer frequency, TF over GST control)	1.08 fold enrichment (6-mer frequency, TF over GST control)	1.18 fold enrichment (6-mer frequency, TF over GST control)	1.08 fold enrichment (6-mer frequency, TF over GST control)	1.14 fold enrichment (6-mer frequency, TF over GST control)	1.17 fold enrichment (6-mer frequency, TF over GST control)	–
CAACAA	1.08 fold enrichment (6-mer frequency, TF over GST control)	1.08 fold enrichment (6-mer frequency, TF over GST control)	1.01 fold enrichment (6-mer frequency, TF over GST control)	1.06 fold enrichment (6-mer frequency, TF over GST control)	1.05 fold enrichment (6-mer frequency, TF over GST control)	1.02 fold enrichment (6-mer frequency, TF over GST control)	–	1.12 fold enrichment (6-mer frequency, TF over GST control)	1.05 fold enrichment (6-mer frequency, TF over GST control)	1.02 fold enrichment (6-mer frequency, TF over GST control)	1.06 fold enrichment (6-mer frequency, TF over GST control)	1.13 fold enrichment (6-mer frequency, TF over GST control)	1.02 fold enrichment (6-mer frequency, TF over GST control)	1.08 fold enrichment (6-mer frequency, TF over GST control)	1.2 fold enrichment (6-mer frequency, TF over GST control)	1.05 fold enrichment (6-mer frequency, TF over GST control)	1.1 fold enrichment (6-mer frequency, TF over GST control)
ACCCAA	1.12 fold enrichment (6-mer frequency, TF over GST control)	1.15 fold enrichment (6-mer frequency, TF over GST control)	1.03 fold enrichment (6-mer frequency, TF over GST control)	1.16 fold enrichment (6-mer frequency, TF over GST control)	–	1.12 fold enrichment (6-mer frequency, TF over GST control)	1.08 fold enrichment (6-mer frequency, TF over GST control)	1.03 fold enrichment (6-mer frequency, TF over GST control)	1.05 fold enrichment (6-mer frequency, TF over GST control)	1.08 fold enrichment (6-mer frequency, TF over GST control)	1.2 fold enrichment (6-mer frequency, TF over GST control)	1.18 fold enrichment (6-mer frequency, TF over GST control)	1.08 fold enrichment (6-mer frequency, TF over GST control)	1.13 fold enrichment (6-mer frequency, TF over GST control)	1.26 fold enrichment (6-mer frequency, TF over GST control)	–	1.18 fold enrichment (6-mer frequency, TF over GST control)
